Assay outcomes (PubChem)
ELG1 DNA repair – ELG1-dependent DNA repair inhibition; HEK293T ELG1-luciferase reporter, luminescence, 16 h; DNA damage induced by 5-fluorouridine; Potency, µM (highest dose often 46.1 µM), for the others: top-dose activity change, negative = inhibition, hits mostly inhibitors; 330,000 compounds, 2.3% hits; also: potency is read from the fitted curve at half-maximal effect; nearly all actives have a fitted effect of over 55% in size
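Overnight (16 hr) co-exposure of 2,000 cells/well to 5-fluorouridine and compound at 37 °C preceded detection. Luciferase was quantified via ONE-Glo luminescence; loss of signal denotes inhibition.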
DT40 TDP1 CPT – growth inhibition of DT40 Tdp1-/-;hTDP1 cells with camptothecin (screen for TDP1 inhibitors); chicken DT40 Tdp1-/-;hTDP1 cells + 20 nM CPT, ATP luminescence, 48 h; Potency, µM (titrated, usually from 46.2 µM), inactives show top-dose activity change, negative = growth inhibition, actives largely listed as inhibitors; 420,000 compounds, 12% hits; also: potency is read from the fitted curve at half-maximal effect; nearly all actives have a fitted effect of over 55% in size
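Cell growth measured by CellTiter-Glo luminescence after a minimum 48 h, 37 C compound exposure with 20 nM CPT in Tdp1-knockout DT40 cells stably expressing hTDP1, seeded 400/well; qHTS titration format.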
Giardia killer – Giardia lamblia killing; 340,000 compounds, 0.15% hits; Giardia lamblia trophozoite viability; AID 540267; activity change, % at 7.66 µM, hits read low; in the data active = activity change below about -80%; inconclusive = between about -30% and that limit;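 also: parasites exposed to compound for two days anaerobically before the ATP read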
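Trophozoites 100 cells/well + cpd; 48 hrs, 37 deg C, anaerobic. ATPLite 1-Step added, 15-30 min RT, luminescence read (ATP-based viability).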
IL1B secr inh – inflammasome signaling inhibition, IL-1 beta readout; THP-1 LPS/ATP IL-1B secretion, AlphaLISA, 16 h; hits give low values; activity change, % at 57.5 µM; 360,000 compounds, 4.7% hits; AID 743279; in the data active = activity change below about -50%; inconclusive = mostly about -30% to -49%
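Secreted IL-1B measured by AlphaLISA bead assay after 16 h compound exposure of THP-1 cells; compounds (final up to 57.5 uM) added 1 h before LPS (250 ng/mL) and ATP (1.25 mM) stimulation; lower signal means less secretion.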
DT40 TDP1 no CPT – qHTS for Inhibitors of human tyrosyl-DNA phosphodiesterase 1 (TDP1): qHTS in cells in absence of CPT; DT40 Tdp1-/- hTDP1 cells, no CPT, ATP luminescence, 48 h; Potency, µM (doses to about 46.2 µM), without a hit: at the top dose activity change, negative = growth inhibition, actives largely listed as inhibitors; 420,000 compounds, 15% hits; AID 686978, 2013; also: potency is read from the fitted curve at half-maximal effect; nearly all actives have a fitted effect of over 55% in size
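Cells were dispensed at 400 per well, compounds added by pin tool, plates incubated ≥48 hr at 37 °C, then CellTiter-Glo added for 30 min at room temperature before luminescence reading. Line: DT40 Tdp1-/- complemented with hTDP1; camptothecin omitted.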
TDP1 block – TDP1 (human) enzyme inhibition; recombinant TDP1, AlphaScreen DNA substrate cleavage; 350,000 compounds, 0.28% hits; Potency, µM (highest dose often 130 µM), inactives show at the top dose activity change, negative = inhibition, most hits filed as inhibitors; also: potency is read from the fitted curve at half-maximal effect; nearly all actives have a fitted effect of over 40% in size
Target sequence (Q9NUW8 whole entry, looked up): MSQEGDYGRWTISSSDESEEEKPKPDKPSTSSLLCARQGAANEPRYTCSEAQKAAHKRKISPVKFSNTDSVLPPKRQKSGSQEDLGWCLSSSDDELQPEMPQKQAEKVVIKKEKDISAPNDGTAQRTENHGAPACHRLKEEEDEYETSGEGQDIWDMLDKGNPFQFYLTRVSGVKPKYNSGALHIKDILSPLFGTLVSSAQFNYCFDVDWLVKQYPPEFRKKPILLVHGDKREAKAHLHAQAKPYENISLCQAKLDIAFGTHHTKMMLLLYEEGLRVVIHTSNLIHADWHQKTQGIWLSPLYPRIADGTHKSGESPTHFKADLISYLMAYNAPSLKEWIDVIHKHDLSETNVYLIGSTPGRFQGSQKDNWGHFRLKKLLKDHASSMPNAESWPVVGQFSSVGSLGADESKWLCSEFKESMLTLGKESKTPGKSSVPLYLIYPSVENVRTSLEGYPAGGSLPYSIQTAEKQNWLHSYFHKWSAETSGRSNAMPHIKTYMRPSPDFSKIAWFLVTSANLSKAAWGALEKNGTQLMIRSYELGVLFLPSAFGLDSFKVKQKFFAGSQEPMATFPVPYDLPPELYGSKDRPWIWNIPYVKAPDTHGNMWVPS
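Tdp1 1 nM final; 15 min RT w/ cpd; substrate 15 nM, 5 min; beads 10 ug/ml, 10 min; AlphaScreen read. Neg ctrl: no enzyme.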
* hit, by the source's call; u = inconclusive; x = not tested or not shown; ! = not active in a repeat; [ ] = another dose, or the depositor's remark. Sampled rows, rich in hits. Any-hit rate of the full collection: about 19%. Unless noted, calls follow the shape of the dose curve; as a rule, active = well fitted curve in the direction sought with a large enough effect; inconclusive = small, poorly fitted or top-dose-only effect, or another doubt; inactive = no such curve, though single readings can be large; an effect the other way counts as inactive or inconclusive. % is scaled to controls: 0 for no effect and ±100 for the full control effect.

SMILES	ELG1 DNA repair	DT40 TDP1 CPT	Giardia killer	IL1B secr inh	DT40 TDP1 no CPT	TDP1 block
O=C(Cn1c(=O)n2nc(-c3ccccc3)nc2c2ccccc21)Nc1ccccc1C(F)(F)F	x	u	x	x	u	4%
O=C(Nc1nnc(-c2cccs2)o1)c1cc(-c2ccccc2)nc2ccccc12	-1%	13µM*	-16	82	15µM*	11%
CS(=O)(=O)c1ncc(N(Cc2ccco2)Cc2ccco2)c(C(=O)Nc2ccccc2Br)n1	x	u	x	x	u	10%
COCCNC(=S)N/N=C(\C)c1cccc(C(F)(F)F)c1	-3%	u	3	-9	21µM*	2%
O=S(=O)(NCC1CCCO1)c1ccc(S(=O)(=O)N(Cc2ccc(F)cc2)Cc2ccccn2)cc1 (stereo not given)	-10%	-26%	3	-12	u	0%
C(=N\Nc1nc2ccccc2[nH]1)/c1cccc2cccnc12	u	2.6µM*	2	217	2.9µM*	8%
O=[N+]([O-])c1cccc(/C=N/Nc2cc(Cl)nc(-c3ccccc3)n2)c1	u	u	-3	-77*	21µM*	2%
COCCn1c(C)cc(C(=O)COC(=O)c2c(C)nn(Cc3ccccc3)c2C)c1C	u	-23%	1	-16	u	4%
CCOC(=O)c1c(C)[n+](-c2ccc(C)cc2)c(CC)c2cc(OC)c(OC)cc12	-13%	2.1µM*	-3	21	2.6µM*	x
O=C(CSc1ncn[nH]1)Nc1ccc(Cl)c(S(=O)(=O)N2CCOCC2)c1	-1%	1%	-11	20	9%	2%
Cc1ccccc1C(=O)NCC(c1ccco1)N1CCc2ccccc2C1 (stereo not given)	8%	u	11	-3	u	x
CNC[C@@H]1Oc2ccc(NS(=O)(=O)c3ccc(Cl)cc3)cc2C(=O)N([C@H](C)CO)C[C@@H]1C	0%	-19%	-2	-16	-15%	3%
O=C(NCCc1ccc(F)cc1)Nc1ccc2c(c1)OCO2	u	18µM*	-21	u	u	4%
COC(=O)CC1Oc2ccc(F)cc2-n2cc(-c3ccc(C)cc3)nc21 (stereo not given)	x	9.2µM*	x	x	7.3µM*	5%
CN(C1=C(N2CCOCC2)C(=O)c2ccccc2C1=O)c1ccccc1	-14%	13µM*	-12	-86*	16µM*	14%
O=S(=O)(c1ccc(NC(=S)N/N=C/c2c3ccccc3cc3ccccc23)cc1)N1CCOCC1	u	2.6µM*	35	-11	3.7µM*	0%
CCCNC(=O)Nc1ccc(C(F)(F)F)cc1	u	u	-19	u	-23%	2%
CC1=C(C)C(=O)C(N2CCOCC2)=CC1=O	u	16µM*	-5	13	15µM*	-1%
CC1(C)OC(C(O)(c2ccccc2)c2ccccc2)[C@@H](C(O)(c2ccccc2)c2ccccc2)O1 (stereo not given in full)	u	u	-7	43	u	x
CC(=O)OC(c1nc2ccccc2c(=O)n1C1CC2(OC1=O)c1ccccc1N1C(=O)C(C)(C)N(O)C12)C(C)C (stereo not given)	u	16µM*	15	4	21µM*	x
Cc1cc(C(=O)c2cnc(/N=C/N(C)C)s2)c(F)cc1Cl	0%	-17%	17	1	u	-1%
CSc1nnc2n(C)c3c(c(=O)n12)C1(CCCC1)Cc1ccccc1-3	5%	u	-5	1	26µM*	3%
CCC(C)(C)C(=O)Nc1ccc(OC)cc1[N+](=O)[O-]	u	-15%	39	-17	-23%	4%
Cc1ccc2c(c1)-n1c(nc3ccc(C)cc3c1=O)C(Cc1ccc(O)cc1)NC2=O (stereo not given)	0%	x	x	x	x	4%
Cc1ccc(Nc2cc(C(=O)NCc3cccs3)c3ccccc3n2)c(C)c1	x	u	x	x	-25%	0%
SMILES	ELG1 DNA repair	DT40 TDP1 CPT	Giardia killer	IL1B secr inh	DT40 TDP1 no CPT	TDP1 block
Cc1ncccc1C(=O)N1CCCC(c2cc(C(=O)Nc3ccc(C(C)(C)C)cc3)no2)C1 (stereo not given)	x	13µM*	x	-19	12µM*	x
CN1CCN(Cc2cc(Cl)c3cccnc3c2OC(=O)c2cccs2)CC1	u	4.6µM*	1	3	4.6µM*	8%
COc1ccc(C(=O)NC2CCCc3ccccc32)c(OC)c1OC (stereo not given)	-23%	18µM*	6	13	21µM*	0%
N#Cc1ccc(OCC(O)CN2CCC(C(O)(c3ccccc3)c3ccccc3)CC2)cc1 (stereo not given)	-1%	21µM*	-26	-95*	u	3%
COc1ccccc1Nc1nnc(SCc2cc(=O)n3ccsc3n2)s1	-21%	u	-11	1	23µM*	-1%
Cc1noc(/C=C/c2cccs2)c1S(=O)(=O)N1CCC(C(=O)NCCCN2CCCC(C)C2)CC1 (stereo not given)	13%	u	-18	-51*	u	-1%
Cc1ccccc1Nc1ncnc2c1c(-c1ccccc1)cn2-c1ccc(F)cc1	x	u	x	x	u	0%
O=C(CCn1c(=O)c2ccccc2n(Cc2cccc(Cl)c2)c1=O)NCCc1ccccc1	x	u	x	x	u	5%
Cc1[nH]n(C(N)=S)c(=O)c1N=Nc1cccc([N+](=O)[O-])c1C	u	-5%	-18	-4	u	8%
O=C(N/N=C/c1cn(Cc2ccccc2)c2ccccc12)c1cc(O)cc(O)c1	14%	-14%	-24	u	2%	-15%
CCOc1ccccc1Nc1ccnc2cc(Cl)ccc12	-10%	u	26	-88*	23µM*	3%
O=C(Nc1ccc2c(c1)OCO2)Nc1ccc(Cl)cc1Cl	u	u	-9	u	u	-1%
Cc1ccc(OCC(=O)NC2CCSc3ccccc32)cc1 (stereo not given)	u	-13%	-10	-3	-25%	-3%
Cc1c(C(=O)N(C)C2CCCCC2)sc2ncnc(N3CCN(c4ccccc4F)CC3)c12	u	18µM*	-11	0	18µM*	5%
Cc1nn(C(=O)COc2ccccc2)c(C)c1Sc1ccccc1	x	-14%	x	x	-17%	x
O=c1cnc2cnc(Nc3ccccc3)nc2n1CCc1ccccc1	x	-6%	x	x	u	x
CCN(CC)c1cc(C)c2cc(NC(=O)c3ccc(Br)o3)ccc2n1	u	u	-10	-66*	u	9%
CCOC(=O)CNC(=O)N1CCCN(S(=O)(=O)c2ccc3c(ccn3CC)c2)CC1	x	x	x	x	x	8%
CCc1cccc(C)c1NC(=O)CCCn1c(=O)c2cccn2c2cccnc21	3%	23µM*!	-9	-8	u	-7%
CCN(CC)CCN(C(=O)c1ccc(C(=O)c2ccccc2)cc1)c1nc2cc3c(cc2s1)OCO3	-6%	u	10	-55*	u	10%
COc1ccc([N+](=O)[O-])cc1NC(=O)C(C)OC(=O)CN1C(=O)C2CC=CCC2C1=O (stereo not given)	14%	8%	5	-63*	-18%	-3%
COc1ccccc1Sc1nc(-c2ccccn2)ncc1OC	23µM*	10µM*	-24	141	2.9µM*	6%
Cc1ccc(Cc2c(-c3cccc(Br)c3)nc3ccc(Br)cn23)cc1	x	-14%	x	16	-8%	x
